Measured values reported in PubChem BioAssay AID540277 (National Center for Advancing Translational Sciences (NCATS), 2011).
In all, about 320,000 compounds went through this assay and about 55 (0.02%) were called active. Not shown: some 3% with an inconclusive outcome. Rule as the data show it: active = potentiation above about 80%; inconclusive = between about 30% and that limit; inactive = weaker than that. The entries come from a sample that favours actives as a whole.

Target: Transient receptor potential cation channel subfamily V member 1 (Homo sapiens) (UniProt Q8NER1)
Experiment: HTS Assay for Compounds that Act as Potentiators of the Vanilloid Receptor 1; also: 0% is about no effect
Settings: TRPV1-expressing cells, Fluo-8 calcium influx, capsaicin EC20 potentiation; at 8.33 µM; stronger effect = higher value
From the text: The transient receptor potential ion channel, family V, number 1, (TRPV1) is one of the most important molecular transducers of painful stimuli and a potential target for analgesic drug development. Although recent clinical trials with orthosteric antagonists have not produced a successful drug because of a hyperthermia side effect and their tendency to block thermal noxious pain, this ion channel is undeniably well placed in the pain pathway, and the idea of blocking pain signals before they enter the CNS is an excellent concept and of proven efficacy when TRPV1 agonists are used. We propose a new approach involving allosteric modulation to impose an activity-dependent constraint within the context of inflammation and tissue damage that would alter the responsiveness of the channel in a way that an orthosteric vanilloid antagonist cannot achieve. We believe that the allosteric modulator approach has not been explored for this target. The main goal of this proposal is to identify additional, new, potent allosteric modulators of TRPV1 that can be used to investigate TRPV1 function. Our recent report provides evidence of proof of concept, but the compounds are just at the edge of utility in terms of potency. […] The question of whether they can be used as analgesic agents is complex, but if suitable compounds are identified then testing for analgesic properties will be conducted. NIH Chemical Genomics Center [NCGC] NIH Molecular Libraries Probe Centers Network [MLPCN] MLPCN Grant: MH089480-1A1 Assay Submitter (PI): Michael Iadarola, National Institute of Dental and Cranofacial Research
Upon TRPV1 activation in TRPV1 cells, the channel opens and extracellular cations flow through the channel into the cytosol. A calcium binding dye (Fluo-8) becomes fluorescent when bound to calcium. This dye is pre-loaded into cells and is used as a marker for calcium influx. The amount of accumulated calcium is precisely quantified using the FDSS kinetic reader and the calcium dye. For the HTS assay, freshly prepared cells are plated at a density of 2000/well in 3 ul medium in 1536-well plates and cultured overnight at 35.5C. Cells will be loaded with 1 ul of the homogeneous calcium dye (ABD Bioquest) at room temperature for 40 to 90 minutes. Plates will be loaded into the FDSS kinetic reader and a 1 sec / cycle for 10 second baseline signal will be measured. Compound library will then be added with a pintool at 23 nl and measured kinetically for 3 minutes. This portion of the read is considered the agonist portion of the screen. Following the 3 minutes of incubation, an on board pipettor will deliver 1 ul of capsaicin for a final concentration equal to the EC20. Signal will be measured kinetically for an additional 2 minutes. This portion of the read is considered the allosteric enhancer portion of the screen. The FDSS reader has a standard filter set capable of measuring calcium bound Fluo-8 (ex=480 and em=520 nm).

Sequence of Transient receptor potential cation channel subfamily V member 1 (Homo sapiens) (Q8NER1 whole entry, looked up): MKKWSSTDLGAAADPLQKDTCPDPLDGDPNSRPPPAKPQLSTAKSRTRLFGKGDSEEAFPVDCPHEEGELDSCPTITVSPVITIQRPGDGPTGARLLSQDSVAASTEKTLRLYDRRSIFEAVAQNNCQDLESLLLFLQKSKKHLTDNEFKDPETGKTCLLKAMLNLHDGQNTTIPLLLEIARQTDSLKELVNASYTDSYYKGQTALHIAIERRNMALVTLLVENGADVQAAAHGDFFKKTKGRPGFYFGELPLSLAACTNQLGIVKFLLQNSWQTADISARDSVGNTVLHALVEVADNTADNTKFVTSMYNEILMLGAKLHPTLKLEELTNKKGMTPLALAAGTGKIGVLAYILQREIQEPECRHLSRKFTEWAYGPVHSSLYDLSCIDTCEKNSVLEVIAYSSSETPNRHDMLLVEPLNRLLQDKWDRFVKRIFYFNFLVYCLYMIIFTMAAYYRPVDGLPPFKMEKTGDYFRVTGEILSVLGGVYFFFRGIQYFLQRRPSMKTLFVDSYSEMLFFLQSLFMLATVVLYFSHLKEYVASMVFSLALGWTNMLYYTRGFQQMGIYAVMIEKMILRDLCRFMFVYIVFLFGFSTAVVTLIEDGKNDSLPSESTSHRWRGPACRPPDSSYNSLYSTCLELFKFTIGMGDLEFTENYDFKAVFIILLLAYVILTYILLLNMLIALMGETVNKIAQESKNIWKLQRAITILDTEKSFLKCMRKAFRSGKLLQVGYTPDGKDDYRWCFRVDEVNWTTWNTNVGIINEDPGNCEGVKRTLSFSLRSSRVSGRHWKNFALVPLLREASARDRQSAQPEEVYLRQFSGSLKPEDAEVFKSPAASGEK

| Compound | potentiation |
| --- | --- |
| CCN1C(=O)C(=O)N(CC(=O)Nc2cc(C)ccc2C)C1=O | 4.41% (inactive) |
| CC1CCCN(C(=O)c2cc(-c3ccco3)nc3ccccc23)C1 (stereo unspecified) | 27.4% (inactive) |
| COc1ccccc1N1CCN(CC(=O)Nc2ccnn2C2CCCC2)CC1 | 4.7% (inactive) |
| O=C(CN1C(=O)NC2(CCCCC2)C1=O)N1CCN(C(=O)c2cccs2)CC1 | 25.7% (inactive) |
| O=C(COC(=O)c1cccc(Cl)c1)NC1CCCCCCC1 | -13.9% (inactive) |
| COc1ccc(C(C)(C)C)cc1NC(=O)CCN1C(=O)C2CCCCC2C1=O (stereo unspecified) | -20% (inactive) |
| O=C(COC(=O)c1c(Cl)cccc1Cl)Nc1cccc(S(=O)(=O)NC2=NCCCCC2)c1 | 4.82% (inactive) |
| COc1cccc(C(=O)n2ccc(-c3cccs3)n2)c1 | -6.21% (inactive) |
| O=C(c1cc2ccccc2o1)N1CCN(S(=O)(=O)c2ccc(Cl)s2)CC1 | -15.9% (inactive) |
| CN(CCOc1ccccc1)C(=O)c1cc(-c2ccco2)nc2ccccc12 | 1.05% (inactive) |
| CC(C)N(C(=O)CN1CCN(S(=O)(=O)c2ccc(Br)s2)CC1)C(C)C | -18.3% (inactive) |
| Cc1ccc(C(=O)NCC(c2cccs2)N(C)C)cc1S(=O)(=O)N1CCOCC1 (stereo unspecified) | 2.03% (inactive) |
| N#Cc1ccccc1S(=O)(=O)N1CCN(Cc2c(O)ccc3ccccc23)CC1 | 0.42% (inactive) |
| O=C(CSc1nc2[nH]c(=O)[nH]c(=O)c2s1)Nc1cccc(F)c1 | 19.7% (inactive) |
| Cc1ccc(NC(=S)N(CCCN2CCC(C)CC2)Cc2ccco2)cc1 | 8.22% (inactive) |
| Cc1ccc(-c2ccc(/C=C(\C#N)C(N)=S)o2)c([N+](=O)[O-])c1 | -9.36% (inactive) |
| CC(C)N(Cc1nnc(-c2ccccc2Br)o1)C(=O)c1cc(Cl)nc2ccccc12 | -18.4% (inactive) |
| CC(C)Oc1ccc(C(=O)NCC(=O)Nc2ccc3c(c2)CCC3)cc1 | -17.6% (inactive) |
| Cc1cccc(OCCC(=O)OCc2csc(CC(=O)Nc3ccccc3C)n2)c1 | -3.33% (inactive) |
| CC(=O)NCC(=O)N(Cc1ccco1)C1(C(=O)NC2CCCC2)CCCCC1 | 85.2% (active) |
| Cc1ccc(OCCC(=O)Nc2ccc(S(=O)(=O)Nc3nccs3)cc2)cc1 | 17.5% (inactive) |
| Cc1csc2nc(COC(=O)c3cccc(N(C)C)c3)cc(=O)n12 | 15% (inactive) |
| Cc1ccc(OCC(=O)N2CCN(S(=O)(=O)c3ccc(Cl)s3)CC2)cc1C | -16.7% (inactive) |
| COC(=O)c1cc(Oc2ccc(S(=O)(=O)N3CCOCC3)cc2[N+](=O)[O-])cc(C(=O)OC)c1 | 10.8% (inactive) |
| O=C(O)CSc1ccc(S(=O)(=O)N2CCCC2)cn1 | 5.08% (inactive) |
| COc1cc(C#Cc2ccc3cc(CCCO)oc(=O)c3c2)cc(OC)c1 | 2.73% (inactive) |
